Drawing on PubChem BioAssay AID504604 (National Center for Advancing Translational Sciences (NCATS), 2011), this text covers Potency for 2 compounds.

Each structure is given as a SMILES string. Calls of active or inactive are those of the source. The call rests on the fitted dose curve; in most records, active means well fitted inhibition curve with a large enough effect; inconclusive means small, poorly fitted or top-dose-only effect; inactive means flat fitted curve, though single readings scatter.

The assay is described as follows: Quantitative high throughput screen to test activity of anti-malarial compounds in the Dd2 strain of Plasmodium Falciparum. To be noted: P. falciparum Dd2 in RBCs, SYBR Green growth, 72 h. The text has this:
NIH Molecular Libraries Probe Production Network [MLPCN] NIH Chemical Genomics Center [NCGC] MLPCN Grant: R21 NS059500 Assay Provider: David Fidock and Eric Ekland, Columbia University The goal of this screen is to measure the ability of a set of anti-malarial compounds to inhibit the Dd2 strain of P. falciparum. These compounds have been screened in a delayed death phenotype assay and have been identified as inhibitors of the delated death phenotype, by inhibiting the development of the apicoplast in the malarial parasite Plasmodium falciparum (described below) The biochemical processes that make this organelle essential for erythrocytic stage parasites are not well understood. However, antibiotics, such as azithromycin and tetracycline, which target the apicoplast translational machinery, have a potent antimalarial effect. […] We have developed a cell-based assay that measures parasite growth based on the expression of an integrated copy of a firefly luciferase reporter. To detect small molecules that cause this 'delayed death' phenotype, erythrocytes infected with the luciferase-expressing parasites were incubated with compounds for either one or two generations, corresponding to 48 and 96 hours, respectively. […] Growth inhibition is detected by a decrease in luciferase activity […]

Regarding `C[C@@H]1CN([C@@H](C)CO)C(=O)c2cc(NC(=O)Nc3ccccc3)ccc2O[C@@H](C)CCCCO[C@H]1CN(C)C(=O)Oc1ccccc1`, the Potency was 8.96 µM (active).
`COc1ccc(COC[C@H](C)N2C[C@@H](C)[C@H](CN(C)S(=O)(=O)c3ccc(F)cc3)OCCCC[C@H](C)Oc3ccc(NC(=O)Nc4ccccc4)cc3C2=O)cc1`: the Potency is 0.0142 µM (active).
